# In PubChem BioAssay (NCATS):
# Results filed as inconclusive are left out. Calls of active or inactive are those of the source. Unless noted, calls come from the whole dose curve; as a rule, active = well fitted curve in the direction sought with a large enough effect; inconclusive = small, poorly fitted or top-dose-only effect, or another doubt; inactive = no such curve, though single readings can be large; an effect the other way counts as inactive or inconclusive.
# Tests used:
# [1] = Primary qHTS for inhibitors of nuclear receptor binding SET domain protein 2 (NSD2) in an isogenic RCH-ACV NSD2 p.E1099K mutant (9B) (AID 1645876); note: nearly all actives have a fitted effect of over 70% in size
# [2] = Primary qHTS for inhibitors of nuclear receptor binding SET domain protein 2 (NSD2) in an RCH-ACV wild type WT cells (2C) (AID 1645877); note: nearly all actives have a fitted effect of over 70% in size
# [3] = molecular target: Catechol O-methyltransferase (Homo sapiens) (UniProt P21964); assay: Confirmatory Screen for Target Class Profiling of Small Molecule Inhibitors of Methyltransferases (AID 1745852; calls by dose curve; for activity change, negative = inhibition: % is set by controls: 0 for no effect and ±100 for the full control effect); details: MTase-Glo luminescence, SAH detection, recombinant enzyme; measured here: COMT max response; stronger effect = lower value
# [4] = molecular target: Guanidinoacetate N-methyltransferase (Homo sapiens) (UniProt Q14353); assay: as above; details: activity change, negative = inhibition: at 57.3 µM (top of the series)
# [5] = molecular target: Nicotinamide N-methyltransferase (Homo sapiens) (UniProt P40261); assay: as above; details: MTase-Glo luminescence, SAH detection, recombinant enzyme; measured here: NNMT max response; stronger effect = lower value
# Potency is the fitted concentration of half-maximal effect.
# Catechol O-methyltransferase (Homo sapiens), sequence (P21964 whole entry, looked up): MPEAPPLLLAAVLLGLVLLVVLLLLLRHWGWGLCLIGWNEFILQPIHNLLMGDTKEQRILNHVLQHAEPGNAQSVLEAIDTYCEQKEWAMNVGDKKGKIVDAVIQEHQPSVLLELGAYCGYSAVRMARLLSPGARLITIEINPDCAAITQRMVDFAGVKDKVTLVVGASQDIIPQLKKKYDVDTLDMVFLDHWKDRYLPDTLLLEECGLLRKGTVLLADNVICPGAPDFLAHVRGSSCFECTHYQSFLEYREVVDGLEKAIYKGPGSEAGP
# Nicotinamide N-methyltransferase (Homo sapiens), sequence (P40261 whole entry, looked up): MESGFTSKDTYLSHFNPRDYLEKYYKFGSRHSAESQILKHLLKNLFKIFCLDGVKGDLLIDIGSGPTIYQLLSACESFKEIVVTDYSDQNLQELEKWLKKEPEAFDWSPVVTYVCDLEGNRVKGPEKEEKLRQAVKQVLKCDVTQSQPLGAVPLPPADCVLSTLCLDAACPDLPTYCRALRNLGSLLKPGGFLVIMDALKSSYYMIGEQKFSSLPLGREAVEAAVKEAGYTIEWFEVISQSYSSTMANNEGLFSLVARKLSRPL
structure (smiles),measurement,setting,value
C[C@@H](Cc1cc2c(c(C(N)=O)c1)N(CCCO)CC2)NCCOc1ccccc1OCC(F)(F)F,Potency,[1],inactive
same,Potency,[2],inactive
CCC(C(=O)O)C1CCC(C)C(C(C)C(O)C(C)C(=O)C(CC)C2OC3(C=CC(O)[C@@]4(CC[C@](C)(C5CC[C@@](O)(CC)C(C)O5)O4)O3)C(C)CC2C)O1 (stereo partly specified),Potency,[1],468 nM (active)
same,Potency,[2],417 nM (active)
CNC(=O)Nc1ccc(-c2nc(N3CC4CCC(C3)O4)c3cnn(C4CCC5(CC4)OCCO5)c3n2)cc1,Potency,[1],74.2 nM (active)
same,Potency,[2],118 nM (active)
COc1cc2c(Nc3ccc(Cl)c(Cl)c3F)ncnc2cc1OCC1C[C@@H]2CN(C)C[C@H]2C1,activity,[3],-71.6%
same,Potency,[4],21500 nM (active)
same,activity,[5],-56.2%
CCS(=O)(=O)Nc1ccc2[nH]c(O)c(C(=Nc3ccc(CN4CCCCC4)cc3)c3ccccc3)c2c1,Potency,[1],148 nM (active)
same,Potency,[2],29.5 nM (active)
N#Cc1c(NC(=O)c2cccc3ccccc23)sc2c1CCCC2,Potency,[1],263 nM (active)
same,Potency,[2],263 nM (active)
NC(=O)Nc1sc(-c2ccc(F)cc2)cc1C(N)=O,Potency,[1],3320 nM (active)
same,Potency,[2],3720 nM (active)
c1cc(N[C@@H]2CCNC2)nc(-c2cnc3ccc(-c4cn[nH]c4)cn23)c1,Potency,[1],2630 nM (active)
same,Potency,[2],934 nM (active)
same,activity,[3],-4.23%
same,Potency,[4],inactive
same,activity,[5],-7.42%
Oc1ccc(-c2ccc(-c3cc(Nc4cccc(CNC5CC5)c4)n[nH]3)cc2)c(O)c1,Potency,[1],1480 nM (active)
same,Potency,[2],1860 nM (active)
Cc1ccc(O)c(C(CCN(C(C)C)C(C)C)c2ccccc2)c1 (stereo unspecified),Potency,[1],inactive
same,Potency,[2],inactive
COc1cc(C)c(Sc2cnc(NC(=O)c3ccc(CNC(C)C(C)(C)C)cc3)s2)cc1C(=O)N1CCN(C(C)=O)CC1 (stereo unspecified),Potency,[1],7420 nM (active)
same,Potency,[2],4680 nM (active)
CN1C(C(=O)Nc2ccccn2)=C(O)c2sc(Cl)cc2S1(=O)=O,Potency,[1],inactive
same,Potency,[2],inactive
c1cc(CN2CCCNCCNCCCNCC2)ccc1CN1CCCNCCNCCCNCC1,Potency,[2],inactive
COc1cc(C[C@@H](CO)[C@H](CO)Cc2ccc(O)c(OC)c2)ccc1O,Potency,[1],inactive
same,Potency,[2],inactive
O=C(CCCCCCC(=O)Nc1cccnc1)NO,Potency,[1],4170 nM (active)
same,Potency,[2],3320 nM (active)
Cn1cc(-c2cnn3c(N)c(Br)c([C@H]4CCCNC4)nc23)cn1,activity,[3],-1.78%
same,"activity change, negative = inhibition",[4],2.57%
same,activity,[5],-6.14%
